# Where a name gives a salt, the structure may show the parent alone.
# Tests used:
# Test in all cases: lowest phenotypically active concentration; higher = less potent
# Settings in all cases: treatment time: 24 h
# A549-TUBA1B-RELA = system: A549-TUBA1B-RELA
# Summary of the method: (§1)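 Fifteen reporter lines derived from A549, HepG2 and WPMY1 cells by gene editing, carrying BFP for segmentation plus GFP and RFP/FusionRed markers, were exposed to 0.3, 1, 3 or 9 µM for 24 h in four wells each and imaged live. Live-cell features from each well were normalised to solvent control wells. A well set counted as deviating when ≥3 of 4 wells lay beyond the 95th percentile of control Euclidean distances, and as reproducible when the median replicate Pearson correlation exceeded the 95th percentile of non-replicates. Phenotypic activity was assigned only when both criteria were met.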
# HepG2-CANX-COX4 = system: HepG2-CANX-COX4
# Summary of the method: as §1
# WPMY1-ACTB-RAB5A = system: WPMY1-ACTB-RAB5A
# Summary of the method: as §1
# HepG2-GM130-SQSTM1 = system: HepG2-GM130-SQSTM1
# Summary of the method: as §1
# HepG2-TUBA1B-RELA = system: HepG2-TUBA1B-RELA
# Summary of the method: as §1
# WPMY1-TUBA1B-RELA = system: WPMY1-TUBA1B-RELA
# Summary of the method: as §1
# HepG2-TP53BP1-CLTA = system: HepG2-TP53BP1-CLTA
# Summary of the method: as §1
# WPMY1-TP53BP1-CLTA = system: WPMY1-TP53BP1-CLTA
# Summary of the method: as §1
# A549-TP53BP1-CLTA = system: A549-TP53BP1-CLTA
# Summary of the method: as §1
compound,measurement,setting,value
CN1C(=O)/C(=C2/Nc3ccccc3/C2=N/O)c2ccc(Br)cc21,lowest phenotypically active concentration,A549-TUBA1B-RELA,≤ 0.3 µM
same,lowest phenotypically active concentration,HepG2-CANX-COX4,3 µM
same,lowest phenotypically active concentration,WPMY1-ACTB-RAB5A,1 µM
CCN(CCO)CCCC(C)Nc1ccnc2cc(Cl)ccc12 (stereo not drawn) [hydroxychloroquine],lowest phenotypically active concentration,A549-TUBA1B-RELA,9 µM
same,lowest phenotypically active concentration,HepG2-GM130-SQSTM1,9 µM
same,lowest phenotypically active concentration,HepG2-TUBA1B-RELA,9 µM
same,lowest phenotypically active concentration,WPMY1-ACTB-RAB5A,9 µM
same,lowest phenotypically active concentration,WPMY1-TUBA1B-RELA,9 µM
CC(CN(C)C)CN1c2ccccc2CCc2ccccc21 (stereo not drawn) [trimipramine],lowest phenotypically active concentration,A549-TUBA1B-RELA,9 µM
same,lowest phenotypically active concentration,HepG2-TUBA1B-RELA,9 µM
same,lowest phenotypically active concentration,WPMY1-ACTB-RAB5A,9 µM
COCCCC/C(=N/OCCN)c1ccc(C(F)(F)F)cc1 [fluvoxamine],lowest phenotypically active concentration,A549-TUBA1B-RELA,9 µM
same,lowest phenotypically active concentration,HepG2-TP53BP1-CLTA,9 µM
same,lowest phenotypically active concentration,HepG2-TUBA1B-RELA,9 µM
same,lowest phenotypically active concentration,WPMY1-ACTB-RAB5A,9 µM
O=C(NCCN1CCC(n2c(=O)[nH]c3ccccc32)CC1)c1cc2cc(F)ccc2[nH]1,lowest phenotypically active concentration,A549-TUBA1B-RELA,3 µM
same,lowest phenotypically active concentration,HepG2-CANX-COX4,9 µM
same,lowest phenotypically active concentration,HepG2-GM130-SQSTM1,9 µM
same,lowest phenotypically active concentration,HepG2-TP53BP1-CLTA,9 µM
same,lowest phenotypically active concentration,HepG2-TUBA1B-RELA,9 µM
same,lowest phenotypically active concentration,WPMY1-ACTB-RAB5A,9 µM
same,lowest phenotypically active concentration,WPMY1-TP53BP1-CLTA,9 µM
same,lowest phenotypically active concentration,WPMY1-TUBA1B-RELA,9 µM
NC(=O)C(c1ccccc1)(c1ccccc1)[C@@H]1CCN(CCc2ccc3c(c2)CCO3)C1 [darifenacin],lowest phenotypically active concentration,A549-TUBA1B-RELA,9 µM
same,lowest phenotypically active concentration,HepG2-CANX-COX4,9 µM
same,lowest phenotypically active concentration,HepG2-GM130-SQSTM1,9 µM
same,lowest phenotypically active concentration,HepG2-TP53BP1-CLTA,9 µM
same,lowest phenotypically active concentration,WPMY1-TP53BP1-CLTA,9 µM
O=C(Nc1nc2cc(C(F)(F)F)cc(NC3CC3)n2n1)c1cccnc1,lowest phenotypically active concentration,A549-TUBA1B-RELA,9 µM
same,lowest phenotypically active concentration,HepG2-CANX-COX4,3 µM
same,lowest phenotypically active concentration,HepG2-TP53BP1-CLTA,9 µM
same,lowest phenotypically active concentration,HepG2-TUBA1B-RELA,9 µM
same,lowest phenotypically active concentration,WPMY1-ACTB-RAB5A,3 µM
same,lowest phenotypically active concentration,WPMY1-TP53BP1-CLTA,3 µM
CN1CCN(c2ccc(-c3cccc(CN4CCOCC4)c3)cc2NC(=O)c2c[nH]c(=O)cc2C(F)(F)F)CC1,lowest phenotypically active concentration,A549-TUBA1B-RELA,9 µM
same,lowest phenotypically active concentration,HepG2-GM130-SQSTM1,9 µM
same,lowest phenotypically active concentration,HepG2-TP53BP1-CLTA,9 µM
same,lowest phenotypically active concentration,HepG2-TUBA1B-RELA,9 µM
same,lowest phenotypically active concentration,WPMY1-TP53BP1-CLTA,9 µM
same,lowest phenotypically active concentration,WPMY1-TUBA1B-RELA,9 µM
CC(C)c1c(C(=O)Nc2ccccc2)c(-c2ccccc2)c(-c2ccc(F)cc2)n1CC[C@@H](O)C[C@@H](O)CC(=O)O [atorvastatin],lowest phenotypically active concentration,HepG2-CANX-COX4,9 µM
same,lowest phenotypically active concentration,HepG2-GM130-SQSTM1,3 µM
same,lowest phenotypically active concentration,HepG2-TP53BP1-CLTA,9 µM
same,lowest phenotypically active concentration,HepG2-TUBA1B-RELA,3 µM
same,lowest phenotypically active concentration,WPMY1-ACTB-RAB5A,1 µM
same,lowest phenotypically active concentration,WPMY1-TP53BP1-CLTA,9 µM
same,lowest phenotypically active concentration,WPMY1-TUBA1B-RELA,3 µM
CC[C@H](CO)Nc1nc(Nc2cccc(-c3ccccn3)c2)c2ncn(C(C)C)c2n1 [(R)-DRF053 dihydrochloride],lowest phenotypically active concentration,HepG2-GM130-SQSTM1,9 µM
same,lowest phenotypically active concentration,HepG2-TP53BP1-CLTA,9 µM
same,lowest phenotypically active concentration,HepG2-TUBA1B-RELA,9 µM
same,lowest phenotypically active concentration,WPMY1-TUBA1B-RELA,9 µM
CNCC[C@H](Oc1cccc2ccccc12)c1cccs1 [duloxetine],lowest phenotypically active concentration,A549-TUBA1B-RELA,9 µM
CCC(C)(C)C(=O)O[C@H]1C[C@@H](C)C=C2C=C[C@H](C)[C@H](CC[C@@H]3C[C@@H](O)CC(=O)O3)[C@H]21 [Simvastatin],lowest phenotypically active concentration,A549-TP53BP1-CLTA,9 µM
same,lowest phenotypically active concentration,HepG2-CANX-COX4,1 µM
same,lowest phenotypically active concentration,HepG2-GM130-SQSTM1,1 µM
same,lowest phenotypically active concentration,HepG2-TP53BP1-CLTA,3 µM
same,lowest phenotypically active concentration,HepG2-TUBA1B-RELA,1 µM
same,lowest phenotypically active concentration,WPMY1-ACTB-RAB5A,≤ 0.3 µM
same,lowest phenotypically active concentration,WPMY1-TP53BP1-CLTA,3 µM
same,lowest phenotypically active concentration,WPMY1-TUBA1B-RELA,3 µM
N#Cc1ccc2ncnc(NCCc3ccccc3)c2c1 [Senexin A],lowest phenotypically active concentration,HepG2-CANX-COX4,9 µM
same,lowest phenotypically active concentration,WPMY1-ACTB-RAB5A,1 µM
same,lowest phenotypically active concentration,WPMY1-TUBA1B-RELA,3 µM
CNC(=O)c1cc(Oc2ccc(NC(=O)Nc3ccc(Cl)c(C(F)(F)F)c3)c(F)c2)ccn1 [regorafenib],lowest phenotypically active concentration,A549-TP53BP1-CLTA,9 µM
same,lowest phenotypically active concentration,HepG2-CANX-COX4,3 µM
same,lowest phenotypically active concentration,HepG2-GM130-SQSTM1,≤ 0.3 µM
same,lowest phenotypically active concentration,HepG2-TP53BP1-CLTA,≤ 0.3 µM
same,lowest phenotypically active concentration,HepG2-TUBA1B-RELA,≤ 0.3 µM
same,lowest phenotypically active concentration,WPMY1-TP53BP1-CLTA,9 µM
CC(C)(C)c1ccc(C(O)CCCN2CCC(C(O)(c3ccccc3)c3ccccc3)CC2)cc1 (stereo not drawn) [terfenadine],lowest phenotypically active concentration,HepG2-TUBA1B-RELA,1 µM
same,lowest phenotypically active concentration,WPMY1-TUBA1B-RELA,3 µM
CC1(CN2CCC(n3c(=O)[nH]c4ccccc43)CC2)OCc2ccccc2-n2cccc21 (stereo not drawn),lowest phenotypically active concentration,A549-TUBA1B-RELA,9 µM
O=C1c2c(O)cccc2Cc2cccc(O)c21 [anthralin],lowest phenotypically active concentration,WPMY1-ACTB-RAB5A,9 µM
same,lowest phenotypically active concentration,WPMY1-TUBA1B-RELA,9 µM
CCOC(=O)c1c2c3c(cccc3[nH]c1=O)C(=O)c1ccccc1-2,lowest phenotypically active concentration,HepG2-TP53BP1-CLTA,≤ 0.3 µM
Cn1cc(-c2cnc3ccc4ccc(CS(=O)(=O)NCc5ccccn5)cc4c(=O)c3c2)cn1,lowest phenotypically active concentration,A549-TUBA1B-RELA,9 µM
O=C(/C=C/c1ccc2ccccc2n1)c1ccncc1,lowest phenotypically active concentration,A549-TUBA1B-RELA,9 µM
same,lowest phenotypically active concentration,HepG2-GM130-SQSTM1,9 µM
same,lowest phenotypically active concentration,HepG2-TUBA1B-RELA,9 µM
same,lowest phenotypically active concentration,WPMY1-ACTB-RAB5A,9 µM
same,lowest phenotypically active concentration,WPMY1-TP53BP1-CLTA,9 µM
same,lowest phenotypically active concentration,WPMY1-TUBA1B-RELA,9 µM
COc1cc(OC)c2c(=O)[nH]c(-c3cc(C)c(OCCO)c(C)c3)nc2c1 [apabetalone],lowest phenotypically active concentration,HepG2-CANX-COX4,9 µM
same,lowest phenotypically active concentration,HepG2-GM130-SQSTM1,9 µM
same,lowest phenotypically active concentration,WPMY1-TP53BP1-CLTA,9 µM
same,lowest phenotypically active concentration,WPMY1-TUBA1B-RELA,9 µM
COc1cc2nccc(Oc3ccc(NC(=O)C4(C(=O)Nc5ccc(F)cc5)CC4)cc3)c2cc1OC,lowest phenotypically active concentration,A549-TUBA1B-RELA,≤ 0.3 µM
same,lowest phenotypically active concentration,WPMY1-ACTB-RAB5A,3 µM

# Source: the supplement of paper PMC7411054
